Measured values taken from PubChem BioAssay (Tox21).
Where “and” joins values, the source holds several entries; their conditions need not be identical. Equal values may be shown once. Records with an inconclusive call do not appear. Some structures have more than one record in an assay (separate samples or runs), and their calls can disagree. Calls of active or inactive are those of the source. Unless noted, the call rests on the fitted dose curve; in most records, active means well fitted curve in the direction sought with a large enough effect in the repeat runs; inconclusive means weak or mixed curves; inactive means no such curve, though single readings can be large; an effect the other way counts as inactive or inconclusive.

Tests used:
[1] = biological target: Thyrotropin-releasing hormone receptor (Homo sapiens) (UniProt P34981); assay: qHTS assay to identify small molecule agonists of the thyrotropin-releasing hormone receptor (TRHR) signaling pathway (AID 1346891; calls by dose curve;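 further: HEK293 cells expressing TRHR with calcium dye readout; series mostly up to about 58 µM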)
Chain of Thyrotropin-releasing hormone receptor (Homo sapiens) (P34981 whole entry, looked up): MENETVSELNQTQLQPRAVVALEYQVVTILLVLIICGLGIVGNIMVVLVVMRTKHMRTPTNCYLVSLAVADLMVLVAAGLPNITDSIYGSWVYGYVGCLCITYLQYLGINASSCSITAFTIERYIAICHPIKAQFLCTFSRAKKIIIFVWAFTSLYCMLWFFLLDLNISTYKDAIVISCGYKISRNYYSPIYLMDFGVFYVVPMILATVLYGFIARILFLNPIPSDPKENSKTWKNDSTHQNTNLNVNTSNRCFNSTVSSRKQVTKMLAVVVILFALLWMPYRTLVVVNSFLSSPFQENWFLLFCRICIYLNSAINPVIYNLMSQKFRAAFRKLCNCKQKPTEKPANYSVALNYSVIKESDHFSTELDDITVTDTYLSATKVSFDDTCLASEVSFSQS
How it was run: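 Compounds were tested as agonists at 15 concentrations, in triplicate, on TRHR-Hek293 cells; calcium-sensitive dye fluorescence was recorded for 3 min following addition.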

[2] = Human pregnane X receptor (PXR) small molecule agonists, qHTS cell viability counter screen (AID 1346977); further: nearly all actives have a fitted effect of over 50% in size; further: potency means the concentration at half of the fitted maximal effect
How it was run: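 Viability counter screen: CellTiter-Fluor signal in PXR-Luc HepG2 cells, 24hr compound exposure, 37C, 5% CO2.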

[3] = Caspase-3/7 induction in CHO-K1 cells by small molecules, qHTS cell viability counter screen (AID 1346979); further: nearly all actives have a fitted effect of over 35% in size
How it was run: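 Viability readout by fluorescence (CellTiter-Fluor) on wild-type CHO-K1 cells exposed for 16hr at 37C and 5% CO2 to compounds delivered in DMSO; reagent incubated 1hr before reading.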

[4] = Caspase-3/7 induction in CHO-K1 cells by small molecules, qHTS assay (AID 1346980); further: nearly all actives have a fitted effect of over 15% in size
How it was run: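 Luminescent Caspase-Glo 3/7 read (30min, room temperature) quantified apoptosis induction. Cells were wild-type CHO-K1, treated with compound for 17hr at 37 C and 5% CO2.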

[5] = biological target: Nuclear receptor subfamily 1 group I member 2 (Homo sapiens) (UniProt O75469); assay: Human pregnane X receptor (PXR) small molecule agonists, qHTS assay (AID 1346982); further: nearly all actives have a fitted effect of over 35% in size; further: potency means the concentration at half of the fitted maximal effect
Chain of Nuclear receptor subfamily 1 group I member 2 (Homo sapiens) (O75469 whole entry, looked up): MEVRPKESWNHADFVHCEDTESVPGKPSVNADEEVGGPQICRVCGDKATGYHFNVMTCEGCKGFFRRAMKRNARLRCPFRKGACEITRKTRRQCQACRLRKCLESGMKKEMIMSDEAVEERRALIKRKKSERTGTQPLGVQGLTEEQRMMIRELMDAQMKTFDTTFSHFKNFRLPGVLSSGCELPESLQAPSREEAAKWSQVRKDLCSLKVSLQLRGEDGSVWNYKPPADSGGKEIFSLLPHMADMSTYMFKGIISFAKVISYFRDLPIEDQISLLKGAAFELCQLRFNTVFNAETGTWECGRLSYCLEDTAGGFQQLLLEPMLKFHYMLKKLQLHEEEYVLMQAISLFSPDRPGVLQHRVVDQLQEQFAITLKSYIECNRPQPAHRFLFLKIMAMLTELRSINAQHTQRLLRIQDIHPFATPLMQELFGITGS
How it was run: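 PXR-Luc HepG2 reporter cells (CYP3A4-driven luciferase) in 5% charcoal-stripped FBS medium, plated 5 h before compound addition, then treated 24 h at 37C. Luciferase read by ONE-Glo luminescence after 30 min at room temperature.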

[6] = biological target: Nuclear receptor subfamily 1 group I member 2 (Rattus norvegicus) (UniProt Q9R1A7); assay: Rat pregnane X receptor (rPXR) activation by small molecules, qHTS assay (AID 1346983); conditions: rPXR luciferase reporter cells, One-Glo luminescence, 24 h; max activation: stronger effect = higher value; further: nearly all actives have a fitted effect of over 20% in size; further: potency means the concentration at half of the fitted maximal effect
Chain of Nuclear receptor subfamily 1 group I member 2 (Rattus norvegicus) (Q9R1A7 whole entry, looked up): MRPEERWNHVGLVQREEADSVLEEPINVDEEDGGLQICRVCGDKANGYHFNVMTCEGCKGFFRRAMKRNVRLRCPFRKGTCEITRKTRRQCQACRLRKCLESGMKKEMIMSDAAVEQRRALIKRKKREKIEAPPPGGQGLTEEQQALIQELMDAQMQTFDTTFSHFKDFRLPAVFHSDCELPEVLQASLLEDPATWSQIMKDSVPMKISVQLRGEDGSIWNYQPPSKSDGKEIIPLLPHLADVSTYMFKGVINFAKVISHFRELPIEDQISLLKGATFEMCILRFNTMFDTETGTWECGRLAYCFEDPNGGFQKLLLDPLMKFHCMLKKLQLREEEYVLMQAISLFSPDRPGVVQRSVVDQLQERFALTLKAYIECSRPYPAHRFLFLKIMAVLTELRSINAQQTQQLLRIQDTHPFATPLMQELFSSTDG
How it was run: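 Luminescent readout (One-Glo luciferase, 30 min room temperature) followed 24 hr compound treatment at 37 C of rPXR cells plated 2,000 per well and preincubated 5hr; qHTS format with compounds delivered in DMSO.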

[7] = biological target: Nuclear receptor subfamily 1 group I member 2 (Homo sapiens) (UniProt O75469); assay: CYP3A4 induction through human pregnane X receptor (PXR) by small molecules, qHTS assay (AID 1346984); further: nearly all actives have a fitted effect of over 40% in size
How it was run: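 DPX-2 HepG2 cells carrying a PXR response element and CYP3A4-promoter luciferase construct, treated with compounds 24 hr at 37C. Then P450-Glo CYP3A4 Luciferin-IPA substrate (3uM final) for 3 hr at 37C, One-Glo added, luminescence read.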

[8] = biological target: Cytochrome P450 2D6 (Homo sapiens) (UniProt P10635); assay: Cytochrome P450 Family 2 Subfamily D Member 6 (CYP2D6) small molecule antagonists: luciferase reporter qHTS assay (AID 1671196); further: nearly all actives have a fitted effect of over 50% in size; further: potency means the concentration at half of the fitted maximal effect; on activity change, negative = inhibition: series mostly up to about 120 µM
Chain of Cytochrome P450 2D6 (Homo sapiens) (P10635 whole entry, looked up): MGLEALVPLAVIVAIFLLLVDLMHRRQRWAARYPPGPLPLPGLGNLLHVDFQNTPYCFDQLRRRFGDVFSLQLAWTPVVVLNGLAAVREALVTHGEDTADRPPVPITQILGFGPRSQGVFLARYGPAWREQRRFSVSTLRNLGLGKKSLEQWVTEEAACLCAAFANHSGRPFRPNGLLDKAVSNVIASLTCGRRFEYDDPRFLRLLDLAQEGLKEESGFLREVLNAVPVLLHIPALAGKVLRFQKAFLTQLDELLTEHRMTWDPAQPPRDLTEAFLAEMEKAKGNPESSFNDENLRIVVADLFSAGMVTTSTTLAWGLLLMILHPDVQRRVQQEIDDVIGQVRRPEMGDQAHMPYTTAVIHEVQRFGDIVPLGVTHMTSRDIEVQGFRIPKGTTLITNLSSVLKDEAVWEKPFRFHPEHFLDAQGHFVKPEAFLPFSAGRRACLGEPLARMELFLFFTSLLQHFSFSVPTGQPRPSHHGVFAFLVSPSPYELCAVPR
How it was run: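 Cell-free P450-Glo system: CYP2D6 with proluciferin substrate was pre-incubated with compound for 10 min, then reacted with NADPH regeneration for 1 h at room temperature. Luciferin product was detected after 20 min, and data were reported as relative luminescence units.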

[9] = biological target: Cytochrome P450 2C19 (Homo sapiens) (UniProt P33261); assay: Cytochrome P450 Family 2 Subfamily C Member 19 (CYP2C19) small molecule antagonists: luciferase reporter qHTS assay (AID 1671197); further: nearly all actives have a fitted effect of over 65% in size; further: potency means the concentration at half of the fitted maximal effect; on activity change, negative = inhibition: series mostly up to about 120 µM
Chain of Cytochrome P450 2C19 (Homo sapiens) (P33261 whole entry, looked up): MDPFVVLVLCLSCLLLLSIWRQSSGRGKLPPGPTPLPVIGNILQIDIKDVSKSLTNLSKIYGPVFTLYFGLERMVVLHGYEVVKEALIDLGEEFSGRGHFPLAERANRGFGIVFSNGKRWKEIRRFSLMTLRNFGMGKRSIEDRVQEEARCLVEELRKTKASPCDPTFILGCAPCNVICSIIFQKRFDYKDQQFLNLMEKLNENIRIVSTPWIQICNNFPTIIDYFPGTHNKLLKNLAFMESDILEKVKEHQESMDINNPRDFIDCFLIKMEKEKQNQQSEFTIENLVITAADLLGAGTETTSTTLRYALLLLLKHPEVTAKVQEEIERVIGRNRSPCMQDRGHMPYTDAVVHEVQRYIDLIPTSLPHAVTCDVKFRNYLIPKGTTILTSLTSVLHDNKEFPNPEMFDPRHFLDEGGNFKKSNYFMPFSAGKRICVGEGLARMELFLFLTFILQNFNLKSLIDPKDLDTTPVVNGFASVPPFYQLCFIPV
How it was run: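 CYP2C19 P450-Glo, 1536-well qHTS. Cpd + enzyme/proluciferin substrate 10 min RT; + NADPH regen, 37C 1 h; stop with luciferin detection reagent, 20 min RT, luminescence (RLU). Pos ctrl ketoconazole.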

[10] = biological target: Cytochrome P450 2C9 (Homo sapiens) (UniProt P11712); assay: Cytochrome P450 Family 2 Subfamily C Member 9 (CYP2C9) small molecule antagonists: luciferase reporter qHTS assay (AID 1671198); further: nearly all actives have a fitted effect of over 50% in size; further: potency means the concentration at half of the fitted maximal effect; on activity change, negative = inhibition: series mostly up to about 120 µM
Chain of Cytochrome P450 2C9 (Homo sapiens) (P11712 whole entry, looked up): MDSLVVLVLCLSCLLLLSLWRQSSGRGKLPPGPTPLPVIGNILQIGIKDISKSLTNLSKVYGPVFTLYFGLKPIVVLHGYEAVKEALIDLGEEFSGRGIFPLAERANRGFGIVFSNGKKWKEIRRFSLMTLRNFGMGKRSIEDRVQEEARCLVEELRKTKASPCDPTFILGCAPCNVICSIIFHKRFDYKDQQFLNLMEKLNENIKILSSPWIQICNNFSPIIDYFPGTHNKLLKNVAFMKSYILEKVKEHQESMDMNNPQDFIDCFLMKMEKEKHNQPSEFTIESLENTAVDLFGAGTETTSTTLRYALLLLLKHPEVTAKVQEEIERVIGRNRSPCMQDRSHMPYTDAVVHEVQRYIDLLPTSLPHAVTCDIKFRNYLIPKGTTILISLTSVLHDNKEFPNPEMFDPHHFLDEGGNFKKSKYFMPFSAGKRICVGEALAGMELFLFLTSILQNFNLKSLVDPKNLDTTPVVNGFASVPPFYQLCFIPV
How it was run: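 Enzyme-substrate mix preincubated with compound 10 min at room temperature; reaction started with NADPH regeneration solution, 1 h 37C. Luminescent luciferin product read after 20 min detection reagent.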

[11] = biological target: Cytochrome P450 1A2 (Homo sapiens) (UniProt P05177); assay: Cytochrome P450 Family 1 Subfamily A Member 2 (CYP1A2) small molecule antagonists: luciferase reporter qHTS assay (AID 1671199); further: nearly all actives have a fitted effect of over 50% in size; further: potency means the concentration at half of the fitted maximal effect; on activity change, negative = inhibition: series mostly up to about 120 µM
Chain of Cytochrome P450 1A2 (Homo sapiens) (P05177 whole entry, looked up): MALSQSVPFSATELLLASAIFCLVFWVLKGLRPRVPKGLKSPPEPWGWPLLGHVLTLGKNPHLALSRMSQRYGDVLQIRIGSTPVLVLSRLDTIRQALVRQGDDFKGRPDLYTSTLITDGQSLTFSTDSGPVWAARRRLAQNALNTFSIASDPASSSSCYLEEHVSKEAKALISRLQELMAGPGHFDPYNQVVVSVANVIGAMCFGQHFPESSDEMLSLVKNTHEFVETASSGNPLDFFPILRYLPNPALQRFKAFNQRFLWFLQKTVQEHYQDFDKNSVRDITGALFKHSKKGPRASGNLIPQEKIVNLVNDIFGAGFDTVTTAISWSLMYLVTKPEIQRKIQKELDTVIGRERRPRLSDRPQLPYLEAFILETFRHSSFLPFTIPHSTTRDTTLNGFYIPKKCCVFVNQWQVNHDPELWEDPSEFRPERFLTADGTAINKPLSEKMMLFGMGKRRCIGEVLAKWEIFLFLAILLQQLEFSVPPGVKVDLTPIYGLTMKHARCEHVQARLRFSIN
How it was run: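 P450-Glo CYP1A2 enzyme–proluciferin substrate mix with compound 10 min at room temperature, then NADPH regeneration 1 h at room temperature. Luciferin detection reagent added, luminescence read after 20 min; furafylline positive control.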

[12] = biological target: Voltage-gated inwardly rectifying potassium channel KCNH2 (Homo sapiens) (UniProt Q12809); assay: Human Ether-a-go-go-Related Gene (hERG) channel small molecule antagonists: fluorescence cell-based qHTS assay (AID 1671200)
Chain of Voltage-gated inwardly rectifying potassium channel KCNH2 (Homo sapiens) (Q12809 whole entry, looked up): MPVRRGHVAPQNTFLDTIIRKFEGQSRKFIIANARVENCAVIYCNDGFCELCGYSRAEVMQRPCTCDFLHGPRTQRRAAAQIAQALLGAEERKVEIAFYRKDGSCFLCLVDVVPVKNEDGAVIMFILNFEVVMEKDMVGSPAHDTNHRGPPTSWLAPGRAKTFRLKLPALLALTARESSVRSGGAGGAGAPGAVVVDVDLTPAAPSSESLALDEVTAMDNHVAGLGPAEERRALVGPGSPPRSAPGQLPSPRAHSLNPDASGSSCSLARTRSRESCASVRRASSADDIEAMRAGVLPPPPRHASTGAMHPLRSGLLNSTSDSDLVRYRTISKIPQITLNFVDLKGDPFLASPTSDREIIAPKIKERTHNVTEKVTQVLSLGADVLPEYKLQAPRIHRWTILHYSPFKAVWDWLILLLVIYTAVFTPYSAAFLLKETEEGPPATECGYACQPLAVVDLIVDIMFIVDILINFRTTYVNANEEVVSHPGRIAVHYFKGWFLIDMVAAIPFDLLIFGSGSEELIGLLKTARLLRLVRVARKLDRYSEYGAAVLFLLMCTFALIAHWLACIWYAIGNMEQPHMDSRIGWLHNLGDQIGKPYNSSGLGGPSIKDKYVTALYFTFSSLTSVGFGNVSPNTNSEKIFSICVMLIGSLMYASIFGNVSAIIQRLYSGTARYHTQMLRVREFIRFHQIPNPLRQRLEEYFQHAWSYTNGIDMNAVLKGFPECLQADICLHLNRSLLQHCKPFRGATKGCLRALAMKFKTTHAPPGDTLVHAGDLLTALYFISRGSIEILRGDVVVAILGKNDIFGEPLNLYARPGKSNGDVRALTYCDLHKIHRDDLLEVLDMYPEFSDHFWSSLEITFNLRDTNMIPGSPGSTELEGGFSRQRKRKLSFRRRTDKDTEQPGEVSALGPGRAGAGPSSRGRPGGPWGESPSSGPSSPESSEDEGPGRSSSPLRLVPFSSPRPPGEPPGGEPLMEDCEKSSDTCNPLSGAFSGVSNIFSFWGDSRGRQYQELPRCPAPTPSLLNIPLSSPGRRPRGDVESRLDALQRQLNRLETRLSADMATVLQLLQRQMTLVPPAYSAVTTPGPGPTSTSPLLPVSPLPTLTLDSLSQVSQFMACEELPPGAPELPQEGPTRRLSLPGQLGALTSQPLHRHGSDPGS
How it was run: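 Thallium served as the potassium surrogate; its influx into dye-loaded U2OS cells carrying the channel was measured by fluorescence over 2 min.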

[13] = Caspase-3/7 induction in HepG2 cells by small molecules, qHTS cell viability counter screen (AID 1346981); further: nearly all actives have a fitted effect of over 30% in size; further: potency means the concentration at half of the fitted maximal effect
How it was run: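 Wild-type HepG2 cells, 2,000/well, settled 5 hr at 37 C, 5% CO2 before compound addition. Viability read by CellTiter-Fluor fluorescence, reagent added after 16 hr compound exposure, then 1 hr at 37C, in the same wells as the caspase read.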

[14] = biological target: Nuclear receptor subfamily 1 group I member 2 (Homo sapiens) (UniProt O75469); assay: Human pregnane X receptor (PXR) activation by small molecules, qHTS assay (AID 1346985); further: nearly all actives have a fitted effect of over 40% in size
How it was run: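 DPX-2 cells (HepG2 co-transfected with a PXR response element and a CYP3A4-promoter luciferase construct) were seeded at 2,000 per well, rested 5 hr at 37C, then exposed to DMSO-dissolved compounds for 24 hr. Activation was read as luciferase luminescence.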

[15] = Caspase-3/7 induction in HepG2 cells by small molecules, qHTS assay (AID 1346978); further: nearly all actives have a fitted effect of over 15% in size
How it was run: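 Caspase-3/7 induction was measured by Caspase-Glo 3/7 luminescence (30 min, room temperature) after a 17 hr compound exposure of wild-type HepG2 cells seeded at 2,000 per well and pre-incubated 5 hr.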

[16] = biological target: Cytochrome P450 3A4 (Homo sapiens) (UniProt P08684); assay: Cytochrome P450 Family 3 Subfamily A Member 4 (CYP3A4) small molecule antagonists: luciferase reporter qHTS assay (AID 1671201); further: nearly all actives have a fitted effect of over 50% in size; further: potency means the concentration at half of the fitted maximal effect; on activity change, negative = inhibition: series mostly up to about 120 µM
Chain of Cytochrome P450 3A4 (Homo sapiens) (P08684 whole entry, looked up): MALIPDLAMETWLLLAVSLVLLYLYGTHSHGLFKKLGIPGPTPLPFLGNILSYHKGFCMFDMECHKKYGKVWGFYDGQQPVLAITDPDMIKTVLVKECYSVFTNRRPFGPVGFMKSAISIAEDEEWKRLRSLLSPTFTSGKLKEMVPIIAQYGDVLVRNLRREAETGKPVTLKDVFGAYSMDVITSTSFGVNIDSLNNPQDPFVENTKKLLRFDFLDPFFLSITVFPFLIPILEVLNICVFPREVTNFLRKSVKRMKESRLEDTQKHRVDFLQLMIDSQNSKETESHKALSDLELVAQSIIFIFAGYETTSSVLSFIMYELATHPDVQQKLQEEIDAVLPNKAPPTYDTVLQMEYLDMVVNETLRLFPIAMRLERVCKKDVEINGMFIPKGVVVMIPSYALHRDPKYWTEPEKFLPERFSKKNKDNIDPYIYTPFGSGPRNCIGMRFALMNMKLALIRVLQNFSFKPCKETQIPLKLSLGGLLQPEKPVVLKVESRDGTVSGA
How it was run: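 Relative luminescence units after 20 min with luciferin detection reagent served as read-out. Beforehand, CYP3A4 turned over a proluciferin substrate for 1 h at room temperature with NADPH regeneration, following 10 min compound preincubation.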
On the % scale 0 is the no-effect control and ±100 the full control effect.

S=c1nc[nH]c2nc[nH]c12
inactive: Potency [1] | Potency [2] | Potency [3] | Potency [4] | Potency [5] | max activation [6] -6.82% | outcome [7] | Potency [8] | Potency [11] | Potency [12]
active: Potency [9] 69.2 µM and 30.9 µM | Potency [10] 34.7 µM

Cc1cc(O)cc(C)c1Cl
active: Potency [11] 25.2 µM and 15.5 µM
inactive: Potency [1] | Potency [2] | Potency [4] | Potency [13] | Potency [5] | max activation [6] -1.35% | outcome [7] | outcome [14] | Potency [8] | Potency [9] | Potency [10] | Potency [12]

C=C1C2CCC(C2)C1(C)C (stereo not given)
inactive: Potency [1] | Potency [2] | Potency [15] | Potency [4] | Potency [13] | Potency [5] | Potency [8] | Potency [9] | Potency [10] | Potency [12] | Potency [16]
inactive and 39.9 µM (active): Potency [11]

CC(C)n1c(/C=C/[C@@H](O)C[C@@H](O)CC(=O)O)c(-c2ccc(F)cc2)c2ccccc21
inactive: Potency [1] | Potency [2] | Potency [3] | Potency [13] | Potency [8] | Potency [9] | Potency [12]
active: Potency [6] 12.6 µM

CCC(C)C=O (stereo not given)
39.9 µM (active) and inactive: Potency [9]
inactive: Potency [1] | Potency [2] | Potency [4] | Potency [13] | Potency [5] | Potency [8] | Potency [10] | Potency [11] | Potency [12] | Potency [16]

CCCCOCCO
inactive: Potency [1] | Potency [2] | Potency [15] | Potency [13] | Potency [5] | Potency [8] | Potency [9] | Potency [10] | Potency [12]

CC1=CC[C@H]2C[C@@H]1C2(C)C
inactive: Potency [1] | Potency [2] | Potency [3] | Potency [4] | Potency [13] | Potency [5] | Potency [8] | Potency [9] | Potency [10] | Potency [11] | Potency [12]

CNC[C@H](O)[C@@H](O)[C@H](O)[C@H](O)CO
inactive: Potency [1] | Potency [2] | Potency [15] | Potency [13] | Potency [5] | max activation [6] -2.23% | outcome [7] | outcome [14] | Potency [8] | Potency [9] | Potency [11] | Potency [12] | Potency [16]

CCCCC(CC)C(=O)OCCOCCOCCOC(=O)C(CC)CCCC (stereo not given)
active: Potency [9] 40.4 µM and 17.8 µM | Potency [10] 25.5 µM and 7.96 µM
inactive: Potency [1] | Potency [2] | Potency [15] | Potency [4] | Potency [13] | Potency [5] | Potency [8] | Potency [12]

CCC(=O)O
inactive: Potency [2] | Potency [15] | Potency [3] | Potency [13] | Potency [5] | Potency [8] | Potency [9] | Potency [10] | Potency [11] | Potency [12] | Potency [16]

CN(CCOc1ccc(CC2SC(=O)NC2=O)cc1)c1ccccn1 (stereo not given)
62.9 µM (active) and inactive: Potency [10]
54.2 µM (active) and inactive: Potency [5]
inactive: Potency [2] | Potency [3] | Potency [4] | Potency [13] | max activation [6] -1.4% | outcome [14] | Potency [9] | Potency [11] | Potency [12]

CCc1ccc(O)cc1
71.3 µM (active) and inactive: Potency [9]
inactive: Potency [2] | Potency [15] | Potency [3] | Potency [4] | Potency [13] | Potency [5] | Potency [8] | Potency [10] | Potency [11] | Potency [12] | Potency [16]

O=C1N=C(O)CN1/N=C/c1ccc(-c2ccc([N+](=O)[O-])cc2)o1
active: Potency [2] 27.3 µM and 23.7 µM | Potency [13] 48.6 µM
inactive: Potency [15] | max activation [6] -4.97% | Potency [12]

OC[C@@H](O)[C@H](O)[C@H](O)[C@@H](O)CO
inactive: Potency [2] | Potency [15] | Potency [4] | Potency [13] | Potency [5] | max activation [6] -0.0445% and -4.34% | outcome [7] | outcome [14] | Potency [8] | Potency [9] | Potency [10] | Potency [11] | Potency [12] | Potency [16]

Cn1c([N+](=O)[O-])cnc1COC(N)=O
inactive: Potency [2] | Potency [15] | Potency [13] | Potency [5] | Potency [8] | Potency [9] | Potency [10] | Potency [11] | Potency [12]

CC(=O)[C@@]1(O)CC[C@H]2[C@@H]3CCC4=CC(=O)CC[C@]4(C)[C@H]3CC[C@@]21C
inactive: Potency [1] | Potency [3] | Potency [4] | Potency [13] | Potency [12]

CCCCC(CC)COC(=O)/C=C\C(=O)OCC(CC)CCCC (stereo not given)
active: Potency [9] 39.9 µM and 71 µM | Potency [10] 39.9 µM | Potency [11] 35.6 µM | Potency [16] 5.64 µM
inactive: Potency [1] | Potency [2] | Potency [13] | Potency [8] | Potency [12]
48.5 µM (active) and inactive: Potency [5]

NCCNCCNCCNCCN
active: Potency [8] 63 µM | Potency [9] 63 µM
inactive: Potency [2] | Potency [4] | Potency [13] | Potency [5] | max activation [6] -4.35% | outcome [7] | outcome [14] | activity change, negative = inhibition [8] -26.4% [at 10.5 µM] | activity change, negative = inhibition [9] 36.2% [at 10.5 µM] | activity change, negative = inhibition [10] 8.07% [at 10.5 µM] | activity change, negative = inhibition [11] 8.65% [at 10.5 µM] | Potency [12] | Potency [16]

Clc1cc(Cl)c(Cl)cc1Cl
inactive: Potency [2] | Potency [15] | Potency [4] | Potency [13] | Potency [5] | Potency [8] | Potency [9] | Potency [10] | Potency [12]

CCCCC(CC)COC(=O)CCCCCCCC(=O)OCC(CC)CCCC (stereo not given)
71 µM (active) and inactive: Potency [8]
35.6 µM (active) and inactive: Potency [11]
inactive: Potency [1] | Potency [2] | Potency [13] | Potency [12]
5.64 µM (active) and inactive: Potency [16]
7.96 µM (active) and inactive: Potency [9]
31.7 µM (active) and inactive: Potency [10]
24.3 µM (active) and inactive: Potency [5]

CCCCCCOC(C)=O
inactive: Potency [2] | Potency [15] | Potency [3] | Potency [13] | Potency [5] | Potency [8] | Potency [9] | Potency [10] | Potency [11] | Potency [12] | Potency [16]

Cc1ccc(C(=O)O)o1
inactive: Potency [2] | Potency [15] | Potency [3] | Potency [4] | Potency [13] | Potency [5] | Potency [8] | Potency [9] | Potency [10] | Potency [11] | Potency [12]

Oc1c(Cl)cc(Cl)c(Cl)c1Cl
inactive: Potency [1] | Potency [8] | Potency [9] | Potency [12] | Potency [16]
active: Potency [5] 59.8 µM and 54.5 µM | Potency [10] 39.1 µM and 28.3 µM | Potency [11] 62 µM and 63.3 µM

Cc1cc(NS(=O)(=O)c2ccc(N)cc2)no1
inactive: Potency [2] | Potency [15] | Potency [3] | Potency [4] | Potency [13]
